Results: PubChem BioAssay (Tox21)
Values joined by “and” are separate entries in the source; they are usually repeats but may differ in a detail not shown here. Equal values may be shown once. Unmarked numbers belong to inactive results. Inconclusive results are not listed. A call without a number means that no potency is given here. Active and inactive are the calls of the source. Unless noted, the call rests on the fitted dose curve; in most records, active means well fitted curve in the direction sought with a large enough effect in the repeat runs; inconclusive means weak or mixed curves; inactive means no such curve, though single readings can be large; an effect the other way counts as inactive or inconclusive.

Columns and labels:
[1] = qHTS assay to identify small molecule antagonists of the glucocorticoid receptor (GR) signaling pathway - cell viability counter screen (AID 720693); further: nearly all actives have a fitted effect of over 55% in size
[2] = qHTS assay for identifying genotoxic compounds that show differential cytotoxicity against isogenic chicken DT40 cell lines with known DNA damage response pathways - wild type cell line (AID 743012); further: nearly all actives have a fitted effect of over 60% in size; further: potency means the concentration at half of the fitted maximal effect
Summary of the method: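 300 wt DT40 cells/well; cpd (DMSO) pintool-transferred after ~0.5 h at 37 C/5% CO2; 40 h incubation; CellTiter-Glo added, 30 min RT; luminescence read.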

[3] = qHTS assay for identifying genotoxic compounds that show differential cytotoxicity against isogenic chicken DT40 cell lines with known DNA damage response pathways - Rad54/Ku70 mutant cell line (AID 743015); further: nearly all actives have a fitted effect of over 60% in size; further: potency means the concentration at half of the fitted maximal effect
[4] = qHTS assay to identify small molecule antagonists of the androgen receptor (AR) signaling pathway - cell viability counter screen (AID 743033; further: nearly all actives have a fitted effect of over 45% in size)
[5] = qHTS assay to identify small molecule antagonists of the androgen receptor (AR) signaling pathway using the MDA cell line - cell viability counter screen (AID 743041; further: nearly all actives have a fitted effect of over 45% in size)
Summary of the method: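 Compound exposure lasted 16 h at 37C in MDA-kb2 AR-luc cells stimulated with R1881. Protease-based CellTiter-Fluor reagent was applied for the final 30 min and fluorescence measured.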

[6] = qHTS assay to identify small molecule antagonists of the thyroid receptor (TR) signaling pathway - cell viability counter screen (AID 743064); further: nearly all actives have a fitted effect of over 50% in size
Summary of the method: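 In rat pituitary GH3.TRE-Luc reporter cells co-exposed to compound and 1 nM T3 for 23.5 h, cytotoxicity was assessed with CellTiter-Fluor in the same wells, read by fluorescence.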

[7] = qHTS assay to identify small molecule antagonists of the thyroid receptor (TR) signaling pathway (AID 743065); further: series mostly up to about 70 µM; nearly all actives have a fitted effect of over 55% in size
Summary of the method: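 GH3.TRE-Luc rat pituitary cells (two TREs driving luciferase) were dosed with compound, then stimulated with 1 nM T3 (final) for 23.5 h at 37 C. ONE-Glo luminescence was the read-out, with CellTiter-Fluor fluorescence as the cytotoxicity counter-screen.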

[8] = tested on: thyroid hormone receptor (rat, GH3 cells); assay: qHTS assay to identify small molecule agonists of the thyroid receptor (TR) signaling pathway (AID 743066; calls by dose curve)
[9] = qHTS assay to identify small molecule antagonists of the estrogen receptor alpha (ER-alpha) signaling pathway - cell viability counter screen (AID 743074; calls by dose curve; further: nearly all actives have a fitted effect of over 45% in size)
[10] = qHTS assay to identify small molecule antagonists of the estrogen receptor alpha (ER-alpha) signaling pathway using the BG1 cell line - cell viability counter screen (AID 743081);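 further: compound given together with 17beta-estradiol as the ER stimulus; series mostly up to about 70 µM; nearly all actives have a fitted effect of over 45% in size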
Aromatase (Homo sapiens) = Aromatase (Homo sapiens) (UniProt P11511); assay: qHTS assay to identify aromatase inhibitors (AID 743083); further: series mostly up to about 70 µM; nearly all actives have a fitted effect of over 55% in size
[11] = qHTS assay for identifying genotoxic compounds that show differential cytotoxicity against isogenic chicken DT40 cell lines with known DNA damage response pathways - Rev3 mutant cell line (AID 743014); further: nearly all actives have a fitted effect of over 55% in size; further: potency means the concentration at half of the fitted maximal effect
[12] = target: Estrogen receptor (Homo sapiens) (UniProt P03372); assay: qHTS assay to identify small molecule antagonists of the estrogen receptor alpha (ER-alpha) signaling pathway (AID 743069; active means well fitted curve in the direction sought with a large enough effect in the signal ratio in the repeat runs, not every such curve was filed as active; the % refers to the signal ratio)
Summary of the method: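 In this cell-based reporter format, GripTite HEK293 cells harbouring ER-alpha-UAS-bla were grown overnight with 2% charcoal-stripped FBS, dosed with DMSO-dissolved compounds, then challenged with 17beta-estradiol. After 18 hr at 37C, beta-lactamase activity was detected by FRET fluorescence.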

[13] = target: Estrogen receptor (Homo sapiens) (UniProt P03372); assay: qHTS assay to identify small molecule agonists of the estrogen receptor alpha (ER-alpha) signaling pathway (AID 743075; calls by dose curve)
[14] = target: Estrogen receptor (Homo sapiens) (UniProt P03372); assay: qHTS assay to identify small molecule agonists of the estrogen receptor alpha (ER-alpha) signaling pathway using the BG1 cell line (AID 743079); further: nearly all actives have a fitted effect of over 20% in size; further: potency means the concentration at half of the fitted maximal effect
[15] = qHTS assay to identify small molecule antagonists of the estrogen receptor alpha (ER-alpha) signaling pathway using the BG1 cell line (AID 743080; calls by dose curve;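 further: BG1 cells stimulated with 17beta-estradiol alongside compound; series mostly up to about 70 µM; nearly all actives have a fitted effect of over 25% in size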)
Summary of the method: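 BG1Luc4E2, endogenous ER-alpha, 4xERE-luc; 5 d charcoal-stripped FBS, phenol red free; 24 h plating; cpd + 17beta-estradiol 21.5 h, 37 C/5% CO2; CellTiter-Fluor viability 30 min, then ONE-Glo luciferase 30 min RT.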

[16] = target: Androgen receptor (Homo sapiens) (UniProt P10275); assay: qHTS assay to identify small molecule antagonists of the androgen receptor (AR) signaling pathway (AID 743035; active means well fitted inhibition curve with a large enough effect in the signal ratio in the repeat runs, not every such curve was filed as active; the % refers to the signal ratio)
Summary of the method: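 In this cell-based reporter screen, compounds were tested in concentration series against R1881-activated HEK293 cells expressing beta-lactamase under UAS control; after 16 h at 37C, FRET substrate was added and fluorescence read 2 h later.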

[17] = target: Androgen receptor (Homo sapiens) (UniProt P10275); assay: qHTS assay to identify small molecule agonists of the androgen receptor (AR) signaling pathway (AID 743036; active means well fitted activation curve with a large enough effect in the signal ratio in the repeat runs, with a control signal flat, not every such curve was filed as active; the % refers to the signal ratio)
Summary of the method: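 Cell-based FRET reporter assay: HEK293 line with a UAS-beta-lactamase construct, compounds added in DMSO, 16 h exposure at 37C, then 2 h substrate step at room temperature and fluorescence intensity read.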

[18] = target: Androgen receptor (Homo sapiens) (UniProt P10275); assay: qHTS assay to identify small molecule agonists of the androgen receptor (AR) signaling pathway using the MDA cell line (AID 743040; further: nearly all actives have a fitted effect of over 20% in size)
Summary of the method: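 Testing was done with the MDA-kb2 AR-luc line, a human breast carcinoma stably transfected with MMTV-luciferase containing AR and GR response elements. Cells were exposed 16 h at 37C before ONE-Glo luminescence detection.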

[19] = target: Androgen receptor (Homo sapiens) (UniProt P10275); assay: qHTS assay to identify small molecule antagonists of the androgen receptor (AR) signaling pathway using the MDA cell line (AID 743042; further: nearly all actives have a fitted effect of over 55% in size)
Summary of the method: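 MDA-kb2 breast carcinoma cells carrying MMTV-luciferase (AR/GR responsive) were co-treated with compounds and the agonist R1881 for 16 h at 37C. Inhibition read as ONE-Glo luminescence; CellTiter-Fluor fluorescence measured in parallel for cytotoxicity.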

Sequence of Androgen receptor (Homo sapiens) (P10275 whole entry, looked up): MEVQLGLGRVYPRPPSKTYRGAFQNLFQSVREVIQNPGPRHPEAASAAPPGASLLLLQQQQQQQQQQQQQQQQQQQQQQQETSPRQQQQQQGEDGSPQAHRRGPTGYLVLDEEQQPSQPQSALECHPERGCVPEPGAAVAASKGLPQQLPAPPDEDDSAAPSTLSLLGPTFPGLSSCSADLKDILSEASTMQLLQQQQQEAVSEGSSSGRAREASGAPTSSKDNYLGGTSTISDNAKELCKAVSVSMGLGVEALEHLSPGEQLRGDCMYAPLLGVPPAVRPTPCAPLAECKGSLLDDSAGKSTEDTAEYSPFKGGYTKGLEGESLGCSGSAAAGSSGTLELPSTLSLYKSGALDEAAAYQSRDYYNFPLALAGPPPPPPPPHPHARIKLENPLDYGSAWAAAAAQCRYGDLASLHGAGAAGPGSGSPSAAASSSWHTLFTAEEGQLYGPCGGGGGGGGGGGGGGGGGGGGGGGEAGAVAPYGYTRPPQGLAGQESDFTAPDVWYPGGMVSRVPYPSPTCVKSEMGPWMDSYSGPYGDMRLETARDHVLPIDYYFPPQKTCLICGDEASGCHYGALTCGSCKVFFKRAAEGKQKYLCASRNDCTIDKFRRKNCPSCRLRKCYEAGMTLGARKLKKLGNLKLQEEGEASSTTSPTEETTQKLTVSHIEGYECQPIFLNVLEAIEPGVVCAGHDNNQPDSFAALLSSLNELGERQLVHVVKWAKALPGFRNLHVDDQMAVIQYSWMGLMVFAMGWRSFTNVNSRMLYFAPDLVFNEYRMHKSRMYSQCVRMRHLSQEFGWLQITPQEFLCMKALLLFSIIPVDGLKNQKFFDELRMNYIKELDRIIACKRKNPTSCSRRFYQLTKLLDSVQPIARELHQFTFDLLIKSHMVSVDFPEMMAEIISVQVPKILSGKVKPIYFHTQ
Sequence of Estrogen receptor (Homo sapiens) (P03372 whole entry, looked up): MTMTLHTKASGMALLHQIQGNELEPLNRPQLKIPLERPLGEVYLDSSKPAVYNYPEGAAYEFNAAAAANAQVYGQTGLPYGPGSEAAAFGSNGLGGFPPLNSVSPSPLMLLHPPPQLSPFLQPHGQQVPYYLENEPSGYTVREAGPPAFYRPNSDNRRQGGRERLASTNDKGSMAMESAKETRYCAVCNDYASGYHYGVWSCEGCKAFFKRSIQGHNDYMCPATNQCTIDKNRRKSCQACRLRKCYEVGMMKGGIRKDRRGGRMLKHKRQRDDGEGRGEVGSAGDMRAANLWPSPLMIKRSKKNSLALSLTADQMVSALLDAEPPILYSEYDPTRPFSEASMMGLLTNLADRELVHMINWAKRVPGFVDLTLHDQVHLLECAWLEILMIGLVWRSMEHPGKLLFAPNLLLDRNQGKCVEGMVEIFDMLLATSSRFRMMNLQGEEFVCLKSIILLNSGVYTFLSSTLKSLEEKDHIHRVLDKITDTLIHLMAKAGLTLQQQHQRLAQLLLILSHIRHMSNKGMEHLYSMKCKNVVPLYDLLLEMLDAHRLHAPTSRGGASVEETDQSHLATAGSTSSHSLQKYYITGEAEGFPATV
Sequence of Aromatase (Homo sapiens) (P11511 whole entry, looked up): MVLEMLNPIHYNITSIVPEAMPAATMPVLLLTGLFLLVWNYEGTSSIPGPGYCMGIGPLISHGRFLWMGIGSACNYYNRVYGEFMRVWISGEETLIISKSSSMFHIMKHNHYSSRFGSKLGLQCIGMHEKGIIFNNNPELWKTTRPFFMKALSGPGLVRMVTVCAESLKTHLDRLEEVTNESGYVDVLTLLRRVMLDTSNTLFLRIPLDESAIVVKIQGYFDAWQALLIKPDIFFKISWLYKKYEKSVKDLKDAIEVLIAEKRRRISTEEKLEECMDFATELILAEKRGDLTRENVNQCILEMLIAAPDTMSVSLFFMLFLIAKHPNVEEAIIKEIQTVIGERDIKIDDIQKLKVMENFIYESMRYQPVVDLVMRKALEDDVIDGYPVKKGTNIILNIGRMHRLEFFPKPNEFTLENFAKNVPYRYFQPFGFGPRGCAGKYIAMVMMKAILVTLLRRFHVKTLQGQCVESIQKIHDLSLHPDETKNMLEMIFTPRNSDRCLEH

Structure (SMILES)	Potency [1]	Potency [2]	Potency [3]	Potency [4]	Potency [5]	Potency [6]	Potency [7]	outcome [8]	outcome [9]	Potency [10]	Potency (Aromatase (Homo sapiens))	Potency [11]	Potency [12]	Potency [13]	Potency [14]	Potency [15]	Potency [16]	outcome [17]	outcome [18]	Potency [19]
c1ccc(CN(Cc2ccccc2)Cc2ccccc2)cc1	inactive	inactive	inactive	inactive	inactive	inactive	inactive	inactive	inactive	inactive	inactive									
Cc1cccc(C)c1NC(=O)CN1CCCC1	inactive	inactive	inactive		inactive	inactive	inactive	inactive	inactive	inactive	inactive	inactive								
CCCCCCCCCCCC(=O)OCC	inactive	inactive	inactive		inactive	inactive	inactive	inactive	inactive	inactive	inactive	inactive	inactive	inactive	inactive	inactive				
CC(=O)OCC(=O)[C@@]1(O)CC[C@H]2[C@@H]3CCC4=CC(=O)C=C[C@]4(C)[C@@]3(F)[C@@H](O)C[C@@]21C	inactive	inactive	inactive	inactive	inactive	inactive	inactive	inactive	inactive	inactive	inactive									
CCCC1CCOC(C)S1 (stereo unspecified)	inactive	inactive	inactive	inactive	inactive	inactive	inactive	inactive	inactive	inactive	inactive		inactive	inactive	inactive	inactive	inactive	inactive	inactive	inactive
CC(C)CC(C)(C)C	inactive	inactive	inactive		inactive	inactive		inactive	inactive	inactive	inactive	inactive	inactive	inactive	inactive					
CCc1cnc(C(=O)O)c(C(=O)O)c1	inactive	inactive	inactive	inactive	inactive	inactive	inactive	inactive	inactive	inactive	inactive		inactive	inactive	inactive	inactive				
COC(=O)c1cc(Cl)ccc1[N+](=O)[O-]	inactive	inactive	inactive	inactive	inactive	inactive	inactive		inactive	inactive	inactive		inactive	inactive	inactive	inactive				
CCC(C)C1N=C(C)C(C)S1 (stereo unspecified)	inactive	inactive		inactive	inactive	inactive	inactive	inactive	inactive	inactive		inactive								
CC(=O)c1ccc(Cl)c(Cl)c1Cl	inactive	inactive	inactive		inactive	inactive		inactive	inactive	inactive	inactive	inactive	inactive	inactive	inactive	inactive				
c1ccc(CCNc2nc(-c3ccccc3)cs2)cc1	inactive	29.8 µM (active)	33.5 µM (active)		inactive	inactive	inactive	inactive		inactive	inactive	29.8 µM (active)		inactive	944 nM (active)					
CCCCCCOC(=O)c1ccccc1	inactive	68.6 µM (active)	61.1 µM (active)			inactive	inactive	inactive	inactive	inactive	inactive	61.1 µM (active)	inactive	inactive	inactive	inactive				
O=C(O)CCc1nc2ccccc2[nH]1	inactive	inactive	inactive		inactive	inactive	inactive	inactive	inactive	inactive	inactive	inactive	inactive	inactive	inactive					
C1CCN(CN2CCCCC2)CC1	inactive	inactive	inactive		inactive	inactive	inactive	inactive	inactive	inactive	inactive	inactive	inactive	inactive	inactive	inactive				
CC1(C)CC(O)CC(C)(C)N1[O]	inactive	inactive	inactive		inactive	inactive	inactive	inactive	inactive	inactive	inactive	inactive	inactive	inactive	inactive	inactive				
NC(=O)c1cc[n+](CC2=C(C(=O)[O-])N3C(=O)[C@@H](NC(=O)Cc4cccs4)[C@H]3SC2)cc1	inactive	inactive	inactive		inactive				inactive	inactive	inactive	inactive	inactive	inactive	inactive					
O=Cc1ccc(Cl)c([N+](=O)[O-])c1	inactive	4.33 µM (active)	3.06 µM (active)		inactive	inactive	inactive	inactive	inactive	inactive		4.33 µM (active)		inactive						
CC1=C(C)C(=O)C(CCCCC#CCCCC#CCO)=C(C)C1=O	inactive	8.41 µM (active)	11.9 µM (active)		inactive					inactive		10.6 µM (active)		inactive						
COc1ccc(C(=O)c2ccc(C)cc2)c(O)c1	inactive	inactive		inactive	inactive	inactive	inactive	inactive	inactive	inactive	inactive	inactive	inactive	inactive	13.3 µM (active) and 12.3 µM (active)					
